According to PubChem BioAssay (Tox21):
Values without a mark were called inactive. Results filed as inconclusive are left out. Where a call stands in place of a potency, no number is given. Activity calls are given as the source filed them. Unless noted, the call rests on the fitted dose curve; in most records, active means well fitted curve in the direction sought with a large enough effect in the repeat runs; inconclusive means weak or mixed curves; inactive means no such curve, though single readings can be large; an effect the other way counts as inactive or inconclusive.

Assays:
[1] = qHTS assay to identify small molecule agonists of the progesterone receptor (PR) signaling pathway - cell viability counter screen (AID 1346799; calls by dose curve; further: nearly all actives have a fitted effect of over 45% in size)
Procedure, shortened: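 Cytotoxicity measured by CellTiter-Glo luminescence (30 min, RT) in the same wells as the PR beta-lactamase agonist read. Those HEK293T cells had 16 h compound treatment at 37 C in 2% charcoal-stripped FBS medium.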

[2] = qHTS assay to identify small molecule antagonists of the TGF-beta/Smad signaling pathway - cell viability counter screen (AID 1346824); further: nearly all actives have a fitted effect of over 50% in size
Procedure, shortened: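 SBE-bla HEK 293T cells were plated overnight at 37 C, then given compounds in DMSO plus TGF-beta1 (added as 0.25 ng/mL solution) for 5 hr. After the bla read, CellTiter-Glo was added to the same wells and luminescence read after 30 min at room temperature.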

[3] = qHTS assay to identify small molecule agonists of the TGF-beta/Smad signaling pathway - cell viability counter screen (AID 1346829); further: top concentration of the series differs between compounds; nearly all actives have a fitted effect of over 45% in size
Procedure, shortened: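 After overnight seating at 37 C and 5% CO2, reporter cells got compounds for 5 hr and FRET substrate for 2 hr; cell viability then came from CellTiter-Glo luminescence.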

[4] = qHTS assay to identify small molecule agonists of the TGF-beta/Smad signaling pathway (AID 1346859; active means well fitted activation curve with a large enough effect in the signal ratio in the repeat runs, not every such curve was filed as active; the % refers to the signal ratio; further: series mostly up to about 77 µM)
Procedure, shortened: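 Fluorescence (ex 405 nm; em 460 and 530 nm) was read 2 h after LiveBLAzer FRET substrate at RT. The preceding compound treatment of overnight-plated SBE-bla HEK293T cells lasted 5 h at 37 C.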

[5] = molecular target: Thyrotropin-releasing hormone receptor (Homo sapiens) (UniProt P34981); experiment: qHTS assay to identify small molecule antagonists of the thyrotropin-releasing hormone receptor (TRHR) signaling pathway (AID 1346877; active means well fitted inhibition curve with a large enough effect in the repeat runs, not every such curve was filed as active; further: series mostly up to about 51 µM)
Procedure, shortened: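 Intracellular calcium fluorescence, read kinetically every second over 3 min, reports TRH-evoked signalling in HEK293 cells carrying TRHR. Test compounds were added 5 min ahead of a 1 nM TRH challenge.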

[6] = molecular target: Thyrotropin-releasing hormone receptor (Homo sapiens) (UniProt P34981); experiment: qHTS assay to identify small molecule agonists of the thyrotropin-releasing hormone receptor (TRHR) signaling pathway (AID 1346891; calls by dose curve; further: series mostly up to about 58 µM)
Procedure, shortened: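 Agonist-mode intracellular calcium readout: kinetic fluorescence over 3 min at 1 s intervals after compound addition to TRHR-HEK293 cells (18 h seeded, 2 h dye-loaded at 37 C). Fifteen concentrations, triplicates.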

[7] = Human pregnane X receptor (PXR) small molecule agonists, qHTS cell viability counter screen (AID 1346977); further: nearly all actives have a fitted effect of over 50% in size
Procedure, shortened: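 Same-well viability read: CellTiter-Fluor added after 23 hr compound exposure, fluorescence measured 1 hr later. Cells were PXR-Luc HepG2 seeded at 2,000/well in 5% charcoal-stripped FBS medium, rested 5 hr before dosing at 37 C.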

[8] = Caspase-3/7 induction in HepG2 cells by small molecules, qHTS assay (AID 1346978); further: nearly all actives have a fitted effect of over 15% in size
Procedure, shortened: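 Wild-type HepG2 cells (2,000/well) were settled 5 h at 37 C, 5% CO2, then exposed to compounds in DMSO for 17 h. Caspase-3/7 activity was read by luminescence 30 min after adding Caspase-Glo 3/7 reagent at room temperature.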

[9] = Caspase-3/7 induction in CHO-K1 cells by small molecules, qHTS cell viability counter screen (AID 1346979); further: nearly all actives have a fitted effect of over 35% in size
Procedure, shortened: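 Cytotoxicity counter screen: CellTiter-Fluor added to compound-treated wild-type CHO-K1 cells at 16 h (37C, 5% CO2), fluorescence measured 1 h later; same wells as caspase-3/7 measurement.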

[10] = Caspase-3/7 induction in CHO-K1 cells by small molecules, qHTS assay (AID 1346980); further: nearly all actives have a fitted effect of over 15% in size
Procedure, shortened: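 Wild-type cells were seeded at 1,500 per well and settled 5 hr at 37 C, 5% CO2, then exposed to DMSO-dissolved compounds for 17 hr. Caspase-Glo 3/7 reagent was added, and luminescence was read after 30min at room temperature.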

[11] = Caspase-3/7 induction in HepG2 cells by small molecules, qHTS cell viability counter screen (AID 1346981); further: series mostly up to about 92 µM; nearly all actives have a fitted effect of over 30% in size
Procedure, shortened: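 HepG2, WT, 2,000 cells/well; 5 hr pre-incubation 37 C/5% CO2; compound pin-transferred from DMSO; 16 hr exposure; CellTiter-Fluor, 1 hr; fluorescence read.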

[12] = molecular target: Nuclear receptor subfamily 1 group I member 2 (Homo sapiens) (UniProt O75469); experiment: Human pregnane X receptor (PXR) small molecule agonists, qHTS assay (AID 1346982); further: nearly all actives have a fitted effect of over 35% in size; further: potency means the concentration at half of the fitted maximal effect
Procedure, shortened: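 Luciferase signal from ONE-Glo (30 min, room temperature) measured activation of hPXR-driven CYP3A4 reporter expression in PXR-Luc HepG2 cells treated with compounds for 24 hr at 37 C.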

[13] = molecular target: Cytochrome P450 2D6 (Homo sapiens) (UniProt P10635); experiment: Cytochrome P450 Family 2 Subfamily D Member 6 (CYP2D6) small molecule antagonists: luciferase reporter qHTS assay (AID 1671196); further: nearly all actives have a fitted effect of over 50% in size; further: potency means the concentration at half of the fitted maximal effect
Procedure, shortened: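 Read-out is luminescence from luciferin formed by CYP2D6 turnover of a proluciferin substrate, recorded as relative luminescence units. Reactions ran 1 h at room temperature after NADPH regeneration solution was added.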

[14] = molecular target: Voltage-gated inwardly rectifying potassium channel KCNH2 (Homo sapiens) (UniProt Q12809); experiment: Human Ether-a-go-go-Related Gene (hERG) channel small molecule antagonists: fluorescence cell-based qHTS assay (AID 1671200); further: nearly all actives have a fitted effect of over 50% in size; further: potency means the concentration at half of the fitted maximal effect
Procedure, shortened: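 Thallium flux as potassium surrogate: FluxOR II dye loaded 1 h at room temperature into hERG-expressing U2OS cells, then stimulus buffer added after 10 min. Kinetic 480 nm excitation/540 nm emission read, 2 min.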

[15] = molecular target: Cytochrome P450 2C19 (Homo sapiens) (UniProt P33261); experiment: Cytochrome P450 Family 2 Subfamily C Member 19 (CYP2C19) small molecule antagonists: luciferase reporter qHTS assay (AID 1671197); further: nearly all actives have a fitted effect of over 65% in size; further: potency means the concentration at half of the fitted maximal effect
Procedure, shortened: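 Inhibition of CYP2C19 was scored from loss of luminescence in a P450-Glo proluciferin substrate assay, NADPH-started and run 1 h at 37C, with ketoconazole as positive control.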

[16] = molecular target: Cytochrome P450 2C9 (Homo sapiens) (UniProt P11712); experiment: Cytochrome P450 Family 2 Subfamily C Member 9 (CYP2C9) small molecule antagonists: luciferase reporter qHTS assay (AID 1671198); further: nearly all actives have a fitted effect of over 50% in size; further: potency means the concentration at half of the fitted maximal effect
Procedure, shortened: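 CYP2C9 activity was measured with a P450-Glo proluciferin substrate. Enzyme–substrate mix was held with compound for 10 min at room temperature, then NADPH regeneration solution was added for 1 h at 37C. Luciferin product was read as luminescence.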

[17] = molecular target: Cytochrome P450 1A2 (Homo sapiens) (UniProt P05177); experiment: Cytochrome P450 Family 1 Subfamily A Member 2 (CYP1A2) small molecule antagonists: luciferase reporter qHTS assay (AID 1671199); further: nearly all actives have a fitted effect of over 50% in size; further: potency means the concentration at half of the fitted maximal effect
Procedure, shortened: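 P450-Glo CYP1A2, 1536-well qHTS: enzyme/proluciferin substrate + cpd (DMSO), 10 min RT; NADPH regen, 1 h RT; detection reagent, 20 min; luminescence, RLU.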

Chain of Cytochrome P450 2C19 (Homo sapiens) (P33261 whole entry, looked up): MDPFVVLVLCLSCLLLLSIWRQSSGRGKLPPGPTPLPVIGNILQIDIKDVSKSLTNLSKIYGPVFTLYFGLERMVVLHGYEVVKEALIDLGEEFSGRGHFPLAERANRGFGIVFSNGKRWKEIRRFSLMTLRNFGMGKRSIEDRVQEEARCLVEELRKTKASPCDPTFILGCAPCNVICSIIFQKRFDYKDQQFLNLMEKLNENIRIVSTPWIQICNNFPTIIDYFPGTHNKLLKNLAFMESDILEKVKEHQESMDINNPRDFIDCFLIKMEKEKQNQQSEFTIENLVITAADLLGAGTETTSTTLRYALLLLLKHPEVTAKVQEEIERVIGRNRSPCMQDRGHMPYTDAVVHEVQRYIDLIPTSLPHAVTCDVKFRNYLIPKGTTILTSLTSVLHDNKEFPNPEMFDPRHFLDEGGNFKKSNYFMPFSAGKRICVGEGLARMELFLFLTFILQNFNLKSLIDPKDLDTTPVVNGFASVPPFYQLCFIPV
Chain of Thyrotropin-releasing hormone receptor (Homo sapiens) (P34981 whole entry, looked up): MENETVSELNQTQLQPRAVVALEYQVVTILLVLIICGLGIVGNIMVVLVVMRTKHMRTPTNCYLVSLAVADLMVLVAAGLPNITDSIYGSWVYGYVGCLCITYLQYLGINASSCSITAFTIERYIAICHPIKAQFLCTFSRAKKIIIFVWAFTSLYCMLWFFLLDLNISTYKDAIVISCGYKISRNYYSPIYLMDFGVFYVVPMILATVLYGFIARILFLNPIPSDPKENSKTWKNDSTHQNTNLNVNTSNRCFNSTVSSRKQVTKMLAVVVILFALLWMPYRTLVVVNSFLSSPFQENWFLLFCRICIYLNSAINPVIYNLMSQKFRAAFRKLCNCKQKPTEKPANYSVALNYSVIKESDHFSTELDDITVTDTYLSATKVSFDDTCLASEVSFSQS
Chain of Cytochrome P450 2D6 (Homo sapiens) (P10635 whole entry, looked up): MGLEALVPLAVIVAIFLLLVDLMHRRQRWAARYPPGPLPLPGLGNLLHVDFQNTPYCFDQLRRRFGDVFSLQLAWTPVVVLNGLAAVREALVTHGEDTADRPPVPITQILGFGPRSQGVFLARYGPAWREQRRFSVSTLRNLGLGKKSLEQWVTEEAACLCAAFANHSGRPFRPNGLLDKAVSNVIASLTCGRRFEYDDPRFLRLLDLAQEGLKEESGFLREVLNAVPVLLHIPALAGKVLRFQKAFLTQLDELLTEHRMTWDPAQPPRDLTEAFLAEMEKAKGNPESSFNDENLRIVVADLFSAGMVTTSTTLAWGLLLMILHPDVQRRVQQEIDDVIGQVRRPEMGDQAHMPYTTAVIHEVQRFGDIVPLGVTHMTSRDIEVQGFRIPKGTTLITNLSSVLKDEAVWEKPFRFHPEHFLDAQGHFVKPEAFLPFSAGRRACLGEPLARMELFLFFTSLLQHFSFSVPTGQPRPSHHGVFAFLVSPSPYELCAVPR
Chain of Cytochrome P450 1A2 (Homo sapiens) (P05177 whole entry, looked up): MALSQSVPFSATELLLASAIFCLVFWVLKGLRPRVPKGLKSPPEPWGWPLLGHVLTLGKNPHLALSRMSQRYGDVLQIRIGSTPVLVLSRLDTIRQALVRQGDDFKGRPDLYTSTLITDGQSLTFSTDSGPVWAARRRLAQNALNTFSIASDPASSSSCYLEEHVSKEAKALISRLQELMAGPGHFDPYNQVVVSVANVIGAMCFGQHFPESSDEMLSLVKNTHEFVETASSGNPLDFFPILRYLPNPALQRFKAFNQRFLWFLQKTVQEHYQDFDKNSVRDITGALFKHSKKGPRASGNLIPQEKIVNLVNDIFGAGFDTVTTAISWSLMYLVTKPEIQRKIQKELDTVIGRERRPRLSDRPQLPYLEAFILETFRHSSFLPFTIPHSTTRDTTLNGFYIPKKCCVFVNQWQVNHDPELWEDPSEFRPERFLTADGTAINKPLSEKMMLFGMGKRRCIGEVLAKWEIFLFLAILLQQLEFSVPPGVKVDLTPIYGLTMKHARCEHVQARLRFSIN
Chain of Cytochrome P450 2C9 (Homo sapiens) (P11712 whole entry, looked up): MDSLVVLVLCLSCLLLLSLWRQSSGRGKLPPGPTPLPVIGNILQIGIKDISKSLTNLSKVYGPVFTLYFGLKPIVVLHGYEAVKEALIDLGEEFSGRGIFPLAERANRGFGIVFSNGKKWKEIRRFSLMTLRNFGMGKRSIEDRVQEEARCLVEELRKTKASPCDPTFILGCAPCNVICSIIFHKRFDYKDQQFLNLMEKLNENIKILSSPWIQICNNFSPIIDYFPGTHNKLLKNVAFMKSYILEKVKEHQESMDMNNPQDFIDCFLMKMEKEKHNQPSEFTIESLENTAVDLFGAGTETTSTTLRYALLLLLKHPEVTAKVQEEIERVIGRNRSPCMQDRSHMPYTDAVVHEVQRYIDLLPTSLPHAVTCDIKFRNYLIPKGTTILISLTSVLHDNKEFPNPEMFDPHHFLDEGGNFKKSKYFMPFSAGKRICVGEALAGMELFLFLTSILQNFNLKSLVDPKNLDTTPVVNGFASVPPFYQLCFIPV
Chain of Nuclear receptor subfamily 1 group I member 2 (Homo sapiens) (O75469 whole entry, looked up): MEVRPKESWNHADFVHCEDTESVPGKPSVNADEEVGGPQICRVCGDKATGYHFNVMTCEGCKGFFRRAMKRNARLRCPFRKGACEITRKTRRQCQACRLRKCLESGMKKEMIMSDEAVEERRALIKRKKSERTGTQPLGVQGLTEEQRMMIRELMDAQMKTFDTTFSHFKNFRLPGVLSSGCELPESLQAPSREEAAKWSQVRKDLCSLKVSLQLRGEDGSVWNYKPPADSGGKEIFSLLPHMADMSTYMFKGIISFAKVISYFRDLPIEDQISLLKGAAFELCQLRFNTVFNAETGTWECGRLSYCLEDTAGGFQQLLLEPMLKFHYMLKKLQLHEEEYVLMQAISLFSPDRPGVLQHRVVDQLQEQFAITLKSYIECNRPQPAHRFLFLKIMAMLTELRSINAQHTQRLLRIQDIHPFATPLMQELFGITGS
Chain of Voltage-gated inwardly rectifying potassium channel KCNH2 (Homo sapiens) (Q12809 whole entry, looked up): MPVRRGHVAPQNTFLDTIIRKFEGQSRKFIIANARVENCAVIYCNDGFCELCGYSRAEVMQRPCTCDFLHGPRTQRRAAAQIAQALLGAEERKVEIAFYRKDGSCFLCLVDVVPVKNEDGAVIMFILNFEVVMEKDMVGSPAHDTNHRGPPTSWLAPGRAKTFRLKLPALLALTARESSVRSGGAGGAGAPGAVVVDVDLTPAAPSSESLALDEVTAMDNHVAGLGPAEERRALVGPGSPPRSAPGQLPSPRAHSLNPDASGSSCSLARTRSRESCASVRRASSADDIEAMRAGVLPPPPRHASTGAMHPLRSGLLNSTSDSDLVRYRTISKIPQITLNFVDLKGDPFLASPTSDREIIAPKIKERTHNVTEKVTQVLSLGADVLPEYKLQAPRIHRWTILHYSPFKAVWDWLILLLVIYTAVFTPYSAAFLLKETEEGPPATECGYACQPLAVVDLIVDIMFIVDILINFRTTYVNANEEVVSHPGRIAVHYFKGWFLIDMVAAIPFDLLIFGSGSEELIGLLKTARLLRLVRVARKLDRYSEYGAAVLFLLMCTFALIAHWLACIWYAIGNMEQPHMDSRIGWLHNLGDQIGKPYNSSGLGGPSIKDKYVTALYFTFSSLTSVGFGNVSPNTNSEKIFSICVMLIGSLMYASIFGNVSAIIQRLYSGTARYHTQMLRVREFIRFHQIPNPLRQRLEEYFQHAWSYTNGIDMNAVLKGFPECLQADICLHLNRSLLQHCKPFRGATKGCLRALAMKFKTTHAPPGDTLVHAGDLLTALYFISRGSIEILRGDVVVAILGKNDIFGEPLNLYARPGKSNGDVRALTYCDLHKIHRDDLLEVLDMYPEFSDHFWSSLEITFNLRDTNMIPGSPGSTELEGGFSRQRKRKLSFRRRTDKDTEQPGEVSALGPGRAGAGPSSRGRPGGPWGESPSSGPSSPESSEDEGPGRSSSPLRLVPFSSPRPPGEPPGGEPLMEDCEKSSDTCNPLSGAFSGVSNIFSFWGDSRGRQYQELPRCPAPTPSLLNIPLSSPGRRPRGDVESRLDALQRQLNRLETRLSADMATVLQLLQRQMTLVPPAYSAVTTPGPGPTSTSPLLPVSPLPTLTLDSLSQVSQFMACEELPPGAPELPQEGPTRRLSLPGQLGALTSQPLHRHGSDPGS

| SMILES | Potency [1] | Potency [2] | Potency [3] | outcome [4] | Potency [5] | Potency [6] | Potency [7] | Potency [8] | Potency [9] | Potency [10] | Potency [11] | Potency [12] | Potency [13] | Potency [14] | Potency [15] | Potency [16] | Potency [17] |
| --- | --- | --- | --- | --- | --- | --- | --- | --- | --- | --- | --- | --- | --- | --- | --- | --- | --- |
| CCCCCCCCc1ccc(Nc2ccc(CCCCCCCC)cc2)cc1 | inactive | inactive | inactive | inactive | inactive | inactive | inactive | inactive | inactive | inactive | inactive | inactive | inactive | inactive |  |  |  |
| CCOC(=O)C1=NN(c2ccc(Cl)cc2Cl)C(C)(C(=O)OCC)C1 (centres undefined) | inactive | inactive | inactive | inactive | inactive | inactive | inactive | inactive | inactive | inactive | inactive | 54.5 µM (active) | 39.9 µM (active) | 43.6 µM (active) | 2.52 µM (active) | 7.1 µM (active) |  |
| C/C(=N\[Si](C)(C)C)O[Si](C)(C)C | inactive | inactive | inactive | inactive | inactive | inactive | inactive | inactive | inactive | inactive | inactive | inactive | inactive | inactive | inactive |  |  |
| C/C=C/C(=O)OCC(C)C | inactive | inactive | inactive | inactive | inactive | inactive | inactive | inactive |  | inactive | inactive | inactive | inactive | inactive | inactive | inactive | inactive |
| [Cl][Eu]([Cl])[Cl] | inactive | inactive | inactive | inactive | inactive | inactive | inactive | inactive |  | inactive | inactive | inactive | inactive | inactive | inactive | inactive | inactive |
| Cn1c(=O)[nH]c2ncn(C)c2c1=O | inactive | inactive | inactive | inactive | inactive | inactive | inactive | inactive | inactive | inactive | inactive | inactive | inactive |  | inactive |  | inactive |
| COCCC(=O)OC | inactive | inactive | inactive | inactive | inactive | inactive | inactive | inactive | inactive | inactive | inactive | inactive | inactive | inactive | inactive | inactive | inactive |
| CCN(CC)c1ccc(C=O)cc1 | inactive | inactive | inactive | inactive | inactive | inactive | inactive | inactive | inactive | inactive | inactive |  | inactive | inactive | 15.9 µM (active) |  | 5.64 µM (active) |
| [Cl][Dy]([Cl])[Cl] | inactive | inactive | inactive | inactive | inactive | inactive | inactive | inactive | inactive | inactive | inactive | inactive | inactive | inactive | inactive | inactive | inactive |
| CC(C=O)c1ccccc1 (centres undefined) | inactive | inactive | inactive | inactive | inactive | inactive | inactive | inactive | inactive | inactive | inactive | inactive | inactive | inactive | 79.6 µM (active) | 35.6 µM (active) |  |
| CC1=CC[C@@H](C(C)(C)O)CC1 | inactive | inactive | inactive | inactive | inactive | inactive | inactive | inactive |  | inactive | inactive | inactive | inactive | inactive | inactive | inactive | inactive |
| C=Cc1ccncc1 | inactive | inactive | inactive | inactive | inactive | inactive | inactive | inactive | inactive | inactive | inactive | inactive | inactive |  | inactive | inactive |  |
| CCc1cccc(C)c1N(C(=O)C(=O)O)C(C)COC (centres undefined) | inactive | inactive | inactive | inactive | inactive | inactive | inactive | inactive | inactive | inactive | inactive | inactive |  | inactive | inactive |  | inactive |
| CCC(O)CO (centres undefined) | inactive | inactive | inactive | inactive | inactive | inactive | inactive | inactive | inactive | inactive | inactive | inactive | inactive |  | inactive | inactive | inactive |
